These results are taken from PubChem BioAssay.

The nature of assay [1]: reducers of endogenous Her2 protein level, primary screen, SKBR3 breast tumor cells, AlphaScreen, ATP viability (AID 461;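 active means Her2 level under about 52% in both replicate screens, with viability over 70% of control, limit read from the data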;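 on Her2 level: lower value means less Her2 protein in the cells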;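 on viability: percent of carrier control wells set as 100% viability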). Particulars: 18-24 h, measured here: SKBR3 viability, ATP luminescence, at 10 µM. (Bead proximity is the source of the signal in Alpha formats.)
In assay [2] the target is Receptor tyrosine-protein kinase erbB-2 (Homo sapiens) (UniProt P04626). The description is as above. Particulars: 18-24 h, at 10 µM, stronger effect = lower value.
Receptor tyrosine-protein kinase erbB-2 (Homo sapiens), sequence (P04626 whole entry, looked up): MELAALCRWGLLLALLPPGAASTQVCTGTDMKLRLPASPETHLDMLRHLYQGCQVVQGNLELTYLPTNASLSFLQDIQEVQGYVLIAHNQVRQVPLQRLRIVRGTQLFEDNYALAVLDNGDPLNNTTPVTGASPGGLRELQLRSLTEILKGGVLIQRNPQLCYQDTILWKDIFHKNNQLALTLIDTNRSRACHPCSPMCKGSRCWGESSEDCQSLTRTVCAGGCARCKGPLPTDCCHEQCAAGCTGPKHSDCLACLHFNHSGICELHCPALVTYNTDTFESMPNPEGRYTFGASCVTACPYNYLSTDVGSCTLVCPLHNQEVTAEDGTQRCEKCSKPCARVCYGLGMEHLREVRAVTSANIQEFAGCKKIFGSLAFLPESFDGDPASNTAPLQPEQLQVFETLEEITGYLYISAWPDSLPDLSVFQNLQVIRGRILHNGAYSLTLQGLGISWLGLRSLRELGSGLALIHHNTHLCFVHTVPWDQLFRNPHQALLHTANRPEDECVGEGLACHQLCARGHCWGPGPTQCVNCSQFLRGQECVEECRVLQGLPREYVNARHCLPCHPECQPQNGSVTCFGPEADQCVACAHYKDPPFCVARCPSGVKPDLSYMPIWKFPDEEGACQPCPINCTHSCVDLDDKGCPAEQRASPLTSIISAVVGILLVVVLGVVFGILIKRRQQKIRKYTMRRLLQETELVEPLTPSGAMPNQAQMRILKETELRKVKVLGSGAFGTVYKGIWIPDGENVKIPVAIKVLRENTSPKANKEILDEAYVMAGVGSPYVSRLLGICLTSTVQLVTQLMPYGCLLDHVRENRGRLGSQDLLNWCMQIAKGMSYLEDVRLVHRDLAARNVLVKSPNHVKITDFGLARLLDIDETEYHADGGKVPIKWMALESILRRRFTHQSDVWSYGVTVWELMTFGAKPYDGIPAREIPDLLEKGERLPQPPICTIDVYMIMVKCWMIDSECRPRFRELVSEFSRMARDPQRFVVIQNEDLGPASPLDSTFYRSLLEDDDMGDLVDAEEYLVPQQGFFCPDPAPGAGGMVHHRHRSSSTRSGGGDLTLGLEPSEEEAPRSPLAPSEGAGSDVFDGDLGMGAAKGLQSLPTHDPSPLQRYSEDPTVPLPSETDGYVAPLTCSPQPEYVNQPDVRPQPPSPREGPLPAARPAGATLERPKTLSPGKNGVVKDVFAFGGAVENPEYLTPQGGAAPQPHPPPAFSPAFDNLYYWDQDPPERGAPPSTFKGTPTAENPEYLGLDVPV
The nature of assay [3]: SK-BR-3 cell growth inhibitors, pilot screen, 24 h, human (AID 572).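 Further: compound exposure lasted between 18 and 24 h rather than exactly 24 h; 100% = carrier-treated control wells.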 Particulars: SK-BR-3 viability, CellTiter-Glo luminescence, at 10 µM, stronger effect = lower value.
A short description of assay [4]: HUVEC growth inhibition – cell-based, human, primary screen (AID 575;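 active means viability at or below 30% in both replicate assays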;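 further: 100% = median of untreated cell wells with 0.1% DMSO on each plate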). Particulars: HUVEC proliferation, CellTiter-Glo luminescence, 72 h; at 10 µM; stronger effect = lower value. (In general: Cellular ATP, detected with luciferase, serves as a proxy for viable cell number.)
Assay [5] in a line: growth inhibitors of H69AR lung tumor, primary screen, human, duplicate replicates (AID 580;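 active means viability at or under a set limit in both replicates, limit being median viability minus 3 SD, cut at about 48% in these data, passing the limit was not always enough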;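 further: 100% = mean luminescence of untreated wells and 0% = no signal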). Particulars: H69AR lung tumor cells viability, ATP luminescence, 72 h; at 10 µM; stronger effect = lower value.
A short description of assay [6]: reversal of MRP1-mediated doxorubicin resistance, pilot screen, H69AR cells, doxorubicin co-treatment (AID 601;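 active means viability loss from added drug above about 55%, and viability with drug at most 40%, in both replicates, limit read from the data, passing the limit was not always enough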). Particulars: CellTiter-Glo, 72 h, at 10 µM; for differential viability (reversal): stronger effect = higher value.
Assay [7] can be described thus: 384-well plate pilot, post-Golgi transport modulator project, inhibition of yeast transport mutant growth (AID 636; in the data active means inhibition above about 31%). Particulars: absorbance 615 nm, about 18 h, stronger effect = higher value.
Assay [8] is described as follows: growth suppression of yeast trafficking mutant, preliminary HTS, modulators of trafficking downstream of Golgi apparatus project, 1536-format plate, OD 615 nm (AID 637; in the data active means inhibition above about 30%). Particulars: yeast transport mutant growth, absorbance 615 nm, 18 h; stronger effect = higher value.
The nature of assay [9]: OD615 S. cerevisiae growth inhibition, permissive medium, pilot counter-assay, permissive growth control for S. cerevisiae lifespan shortening project (AID 705;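 active means growth inhibition above 25% in both replicates, a cutoff set 3 SD above the mean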). Particulars: OD615, 24 h, at 10 µM, stronger effect = higher value.
Assay [10] is described as follows: Restrictive medium S. cerevisiae growth inhibition, OD615, pilot screen of yeast lifespan reduction project, restrictive growth control (AID 706;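 active means growth inhibition above a set limit, 3 SD over mean compound inhibition, in both replicates, cut at about 43% in these data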;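 further: modified DeaD lifespan yeast strain shifted to restrictive glucose medium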). Particulars: OD615, 48 h, at 10 µM, stronger effect = higher value.
A short description of assay [11]: viability gain of MRP-1-high H69AR cells under doxorubicin, pilot screen, MRP-1 activator project, CellTiter-Glo, duplicate (AID 807;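 active means viability increase at or above a cutoff of the median across tested compounds plus 3 SD, cut at about 8.5% in these data, passing the limit was not always enough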;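 further: compound pretreatment 18-22 h then 72 h combined with doxorubicin; 0% = doxorubicin alone and 100% = vehicle without doxorubicin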). Particulars: H69AR viability with doxorubicin, CellTiter-Glo luminescence; at 10 µM; stronger effect = higher value.
Assay [12] can be described thus: growth suppression of beta-catenin knockout HCT116, pilot screen, human colon tumor cells (AID 823;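 active means cell viability at or below a set limit in both duplicate runs, the limit being the all-compound median minus 4 SD, cut at about 23% in these data, passing the limit was not always enough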;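 further: 0% = wells killed by 20 µM Hyamine and 100% = untreated DMSO cell wells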). Particulars: CellTiter-Glo, 60 h, at 10 µM, stronger effect = lower value.
The nature of assay [13]: growth suppression of PTEN-deleted HCT116, pilot screen, cell-based, HCT116 clonal line, CellTiter-Glo (AID 824;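 active means viability at or below 27.92% in each of two runs, the all-compound median minus 4 SD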;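 further: 0% = 20 µM Hyamine control and 100% = vehicle cell control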). Particulars: 60 h, at 10 µM, stronger effect = lower value.
A short description of assay [14]: inhibitors of the yeast RAM network, pilot screen, dse1pr::URA3 reporter, 5-FOA selection (AID 869;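 active means inhibition over a set limit, the all-compound mean plus 3 SD, in both replicate runs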;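 further: 0% = DMSO wells with no growth and 100% = 10 µM 1-NA-PP1 with full growth; RAM network block rescues cells from 5-FOA so hits raise OD615 growth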). Particulars: S. cerevisiae dse1pr::URA3 5-FOA growth, OD615, 2 d; at 10 µM; stronger effect = higher value; strain carries analog-sensitive mutant Cbk1 kinase.
Assay [15] can be described thus: RAM signaling pathway blockade in yeast – S. cerevisiae, Pdr1DBD-CYC8 efflux-inhibited sensitized strain, primary screen (AID 1298;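 active means RAM network inhibition above 8.4% in each of two replicates, 3 SD over the compound average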;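 further: 0% = DMSO untreated cells without growth and 100% = 10 µM 1-NA-PP1 full growth; higher means more yeast growth rescued from 5-FOA killing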). Particulars: S. cerevisiae cbk1-as DSE1-URA3 strain, 5-FOA growth OD615, 2 d; at 50 µM; stronger effect = higher value.
Setting [16] is: H69AR cells + 2 uM doxorubicin, measured here: viability with 2 uM doxorubicin, stronger effect = lower value.
The mark [17] stands for this setting: H69AR cells, compound alone cytotoxicity.

Records with an inconclusive call do not appear. Active and inactive are the calls of the source.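 How the source made its calls, unless noted: active means viability at or below 10% of carrier control in both of two separate runs; inconclusive means viability at or below 10% in only one of the two runs; inactive means the rest.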

As usually defined, the viability is a read-out of living cells in per cent, often relative to untreated cells. The term inhibition denotes the drop in the measured response relative to a control, in per cent.

Take `O=C(Cn1nc(Cc2cccnc2)c2ccccc2c1=O)NCC1CCCO1` (stereo not drawn): the viability in [1] was 122%; in assay [3], 122% (inactive); in [4], 99.2% (inactive); in assay [5], 92.2% (inactive); in [6] (setting [16]) it was 95.4%; in [6] (setting [17]), 92.2%. In addition, the viability in assay [12] was 105% (inactive); in [13], 99.1% (inactive). In addition, in [2], the Her2 level was 111% (inactive). Further, the differential viability (reversal) in assay [6] (H69AR cells + 2 uM doxorubicin) was -3.21% (inactive). Besides, the inhibition in [7] was -3.33% (inactive); in assay [8], 3.5% (inactive); in assay [14] it was 1.01% (inactive). In addition, the growth inhibition in assay [9] was -1.69% (inactive); in assay [10] it was 6.33% (inactive). In addition, the viability increase in assay [11] was -1.12% (inactive). Besides, the RAM network inhibition in assay [15] was 5.65% (inactive).
`CCOC(=O)N1CCN(C(=O)CSc2nnc(-c3cccc(Cl)c3)o2)CC1`: the viability was 82.5% in assay [1]; 82.5% (inactive) in assay [3]; 86.1% (inactive) in [4]; 93.9% (inactive) in [5]; 86.4% in assay [6] (setting [16]); 93.9% in [6] (setting [17]). Also, the values for the viability in assay [12] and in [13] were 105% (inactive) and 100% (inactive), respectively. Also, the Her2 level in [2] is 96.5% (inactive). The differential viability (reversal) in assay [6] (H69AR cells + 2 uM doxorubicin) is 7.46% (inactive). Further, the inhibition is 0.13% (inactive) in assay [7], -2.95% (inactive) in assay [8] and 2.61% (inactive) in assay [14]. Besides, the growth inhibition was -6.25% (inactive) in [9] and -10.5% (inactive) in assay [10]. Moreover, the viability increase in assay [11] was -0.22% (inactive). The RAM network inhibition in assay [15] was 2.71% (inactive).
As for `CCCCN(CC)CCCNC(=O)c1cc2c(=O)n(C)c3ccccc3c2n1C`, the viability in assay [1] is 76%; in assay [3], 76% (inactive); in [4], 67.5% (inactive); in assay [5] it was 70.1% (inactive); in assay [6] (setting [16]) it was 70.2%; in [6] (setting [17]), 70.1%. Moreover, the viability in assay [12] was 55.8% (inactive); in [13], 54.6% (inactive). Further, the Her2 level in [2] is 77% (inactive). For the same compound, the differential viability (reversal) in assay [6] (H69AR cells + 2 uM doxorubicin) was -0.115% (inactive). The inhibition in assay [7] was -2.05% (inactive); in assay [8], -2% (inactive); in [14] it was -0.01% (inactive). In addition, the growth inhibition in assay [9] is -8.88% (inactive); in [10], -1.18% (inactive). Besides, the viability increase in assay [11] was -7.73% (inactive). Also, the RAM network inhibition in assay [15] is 1.02% (inactive).
With `COc1ccc(NC(=O)C2CCCN(S(=O)(=O)c3cccc4cccnc34)C2)cc1OC` (stereo not drawn), the viability in [1] is 82%; in [3], 82% (inactive); in assay [4], 75.4% (inactive); in assay [5] it was 67.5% (inactive); in assay [6] (setting [16]), 74.2%; in [6] (setting [17]), 67.5%. In addition, the values for the viability in assay [12] and in assay [13] were 80.3% (inactive) and 78.6% (inactive), respectively. For the same compound, the Her2 level in assay [2] was 106% (inactive). Further, the differential viability (reversal) in assay [6] (H69AR cells + 2 uM doxorubicin) is -6.73% (inactive). The inhibition is -4.13% (inactive) in assay [7], 1.67% (inactive) in assay [8] and 2.09% (inactive) in [14]. Besides, the figures for the growth inhibition in [9] and in assay [10] were -1.21% (inactive) and 0.31% (inactive), respectively. In addition, in assay [11], the viability increase is -2.32% (inactive). For the same compound, in assay [15], the RAM network inhibition was 2.55% (inactive).
